Holding throughout (experiment): NCI-60 one-dose screen, 48 h (100 = growth as untreated, 0 = no growth, -100 = all killed)
What all share (conditions): 10 µM unless noted

In experiment [1] the test system is NCI-H23 lung.
Experiment [2] concerns NCI-H226 lung.
The subject of experiment [3] is NCI-H322M lung.
Experiment [4] deals with HOP-62 NSCLC.
For experiment [5], the system named is NCI-H460 lung.
Experiment [6] has as its system HOP-92 NSCLC.
For experiment [7], the system named is NCI-H522 lung.
Experiment [8] concerns A549/ATCC NSCLC.
Experiment [9] concerns 786-0 renal.
For experiment [10], the system named is DU-145 prostate.
The test system of experiment [11] is K-562 leukemia.
In experiment [12] the test system is MALME-3M melanoma.
In experiment [13] the test system is MDA-MB-231 breast.
For experiment [14], the system named is RXF 393 renal.
For experiment [15], the system named is SF-268 CNS.
The subject of experiment [16] is SF-295 CNS.
The subject of experiment [17] is SF-539 CNS.
Experiment [18] has as its system UACC-257 melanoma.
Experiment [19] relates to M14 melanoma.

This is part of a sample that, as a whole, favours compounds with a hit. Of some 83,000 tested, about 20% had one in any assay.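 Plates (96-well) were seeded with cells, treated with compound at one concentration, and incubated for 48 hours before percent growth was determined.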 Values without a mark were called inactive. Activity calls are given as the source filed them. The calls were made as follows: active = growth percent below 10; inactive = the rest.

`N#Cc1c(NC(=O)c2cccc(C(F)(F)F)c2)sc2c1CCC(=O)C2`: the growth in experiment [1] is 0.847% (active); in experiment [2] it was 13.6%; in [3], 66.1%; in experiment [4] it was 4.66% (active); in experiment [5] it was 3.47% (active); in experiment [6] it was -28.5% (active). Also, the growth was -15.2% (active) in experiment [7]; 14.6% in [8]; 13.1% in [9]; 24% in [10]; 6.88% (active) in [11]; -64.9% (active) in [12]. Moreover, the growth in experiment [13] was -54.3% (active); in experiment [14], -23.5% (active); in experiment [15] it was 1.68% (active); in experiment [16], -6.4% (active); in [17] it was -57.8% (active); in experiment [18], -3.73% (active). Besides, the growth in experiment [19] is -68.2% (active).

In the case of `CCN1CCN(c2ccc(Nc3cc(-c4cccnc4Nc4c(Cl)c(OC)cc(OC)c4Cl)ncn3)cc2)CC1`, the growth in [1] is 63.8%; in experiment [2], 47%; in experiment [3] it was 68.7%; in experiment [4] it was 40.6%; in experiment [5], 23.7%; in experiment [6], 54.5%. For the same compound, the growth is 75.9% in experiment [7]; 39.9% in experiment [8]; 89.2% in experiment [9]; 62.9% in experiment [10]; 44.5% in experiment [11]; 76.2% in experiment [12]. The growth in [13] is 85.8%; in experiment [14], 34.3%; in experiment [15], 65.1%; in [16], 79.5%; in [17], 47.1%; in [18], 91.6%. In experiment [19], the growth is 72.9%.

Take `OC(COc1cccc2ccccc12)CN1CCN(c2ccccc2)CC1` (centres undefined): the growth was 87.3% in [1]; 99.1% in experiment [2]; 99.7% in experiment [3]; 90.4% in [4]; 106% in experiment [5]; 77.6% in experiment [6]. The growth in experiment [7] was 101%; in experiment [8], 102%; in [9] it was 94.2%; in [10], 109%; in experiment [11], 114%; in [12], 97.7%. The growth in experiment [13] was 96.1%; in experiment [14], 9.82% (active); in [15] it was 103%; in experiment [16] it was 73.3%; in experiment [17], 99.8%; in [18], 63.3%.

For `CN(C)c1ccc(/C=C/c2c(F)cccc2F)cc1`, the growth is 83.9% in experiment [1]; 94.1% in [2]; 92.7% in experiment [3]; 74.4% in experiment [4]; 107% in experiment [5]; 81% in experiment [6]. Further, the growth in [7] is 76.4%; in [8], 82.6%; in experiment [9], 105%; in experiment [10], 105%; in experiment [11], 115%; in experiment [12] it was 90.1%. Moreover, the growth in experiment [13] is 110%; in [14] it was 108%; in experiment [15] it was 93.7%; in [16], 96.6%; in [17], 98.3%; in [18] it was 89%. Moreover, the growth in experiment [19] was 93.2%.

Take `CCN(CC)CC(=O)Nc1cccc(C(=O)OC(C)C)c1`: the growth in experiment [1] was 92.1%; in [2], 96.5%; in [3], 96.8%; in [4], 92.2%; in experiment [5], 112%; in experiment [6], 82%. Besides, the growth is 66.3% in experiment [7]; 93.7% in experiment [8]; 79.8% in experiment [9]; 109% in [10]; 102% in [11]; 99.5% in [12]. Moreover, the growth was 112% in [13]; 112% in experiment [14]; 105% in experiment [15]; 95% in experiment [16]; 100% in experiment [17]; 106% in [18]. For the same compound, in experiment [19], the growth is 79.6%.

Take `COc1ccc(C2CC(c3ccc4ccccc4c3)=NN2c2nc(O)c(C3=c4cc(Cl)ccc4=NC3=O)s2)cc1` (centres undefined): the growth in experiment [1] was -40.9% (active); in experiment [2], -73.2% (active); in experiment [3], -29.7% (active); in [4], -53.8% (active); in experiment [5], -20% (active); in experiment [6] it was -57.2% (active). In addition, the growth in experiment [7] was -82% (active); in experiment [8] it was -56% (active); in experiment [9] it was -80.5% (active); in experiment [10], -20.7% (active); in [11] it was -27.2% (active); in [12] it was -54.3% (active). Further, the growth in [13] is -38.6% (active); in experiment [14] it was -67.3% (active); in [15], -33.6% (active); in experiment [16], -61.9% (active); in experiment [17], -52.5% (active); in experiment [18], -50.8% (active).

As for `CCn1c(Sc2nnc(NC(=O)CCN3CCCC3)s2)nc2c1c(=O)n(C)c(=O)n2C`, the growth is 106% in experiment [1]; 103% in experiment [2]; 105% in experiment [3]; 103% in [4]; 112% in [5]; 107% in experiment [6]. Besides, the growth in [7] was 86.8%; in [8], 99.3%; in [9], 106%; in experiment [10] it was 104%; in [11] it was 102%; in experiment [12], 107%. Moreover, the growth is 103% in experiment [13]; 110% in experiment [14]; 102% in experiment [15]; 107% in experiment [16]; 98.4% in experiment [17]; 102% in experiment [18]. Further, in experiment [19], the growth is 107%.

Consider `Clc1ccc2c(NCCCN3CCN(c4nc(N5CCOCC5)nc5ccccc45)CC3)ccnc2c1`, for which the growth in experiment [1] was 73.8%; in [2] it was 75.7%; in experiment [3], 30%; in experiment [4], 42.6%; in experiment [5] it was 4.92% (active); in experiment [6] it was 12.2%. Further, the growth in experiment [7] is 13%; in [8] it was 24%; in [9], -36% (active); in experiment [10], 27.1%; in experiment [11], -46.2% (active); in experiment [12], -82% (active). Besides, the growth in experiment [13] is -34.5% (active); in experiment [14], -76.6% (active); in experiment [15] it was 46.7%; in experiment [16] it was -46.7% (active); in [17], -82.7% (active); in [18], -68.3% (active).

(Values after PubChem BioAssay (NCI).)
